Screening results: PubChem, Paczesny and Yang Labs, IUPUI and University of Michigan
This is one part of a sample in which hits are shown more often than they occur.
ST2 IL33 inh = inhibitors of human ST2 (IL1RL1) binding to IL-33, primary screen, biochemical, AlphaLISA | AlphaLISA ST2-Fc/biotin-IL-33 interaction, 1 h | inhibition, % for hits at 17 µM | 78,000 compounds, 2.3% hits; in the data active = inhibition above about 30%
Target sequence (Q01638 whole entry, looked up): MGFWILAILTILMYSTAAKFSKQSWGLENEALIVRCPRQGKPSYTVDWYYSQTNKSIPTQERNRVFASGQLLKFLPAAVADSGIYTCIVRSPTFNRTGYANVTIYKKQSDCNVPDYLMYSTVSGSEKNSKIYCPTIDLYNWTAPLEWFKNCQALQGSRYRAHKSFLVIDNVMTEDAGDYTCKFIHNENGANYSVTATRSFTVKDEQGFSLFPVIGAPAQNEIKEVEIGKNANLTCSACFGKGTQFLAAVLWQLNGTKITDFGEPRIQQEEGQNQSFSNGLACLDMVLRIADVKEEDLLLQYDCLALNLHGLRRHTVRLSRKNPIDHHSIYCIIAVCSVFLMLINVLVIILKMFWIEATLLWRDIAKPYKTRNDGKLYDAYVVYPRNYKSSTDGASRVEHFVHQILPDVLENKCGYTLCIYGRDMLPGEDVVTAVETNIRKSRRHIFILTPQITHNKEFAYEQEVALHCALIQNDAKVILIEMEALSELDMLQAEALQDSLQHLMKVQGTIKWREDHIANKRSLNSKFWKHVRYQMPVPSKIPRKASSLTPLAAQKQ
Large screens that a line does not name were inactive; ! = not confirmed by another sample.

COc1cccc(C2CCN2C(=O)Nc2n[nH]c(CCc3ccccc3)n2)c1 (stereo unspecified)	none
COC(=O)Nc1nc2ccc(S(=O)(=O)O)cc2[nH]1	none
Brc1ccc(CSc2nnc3c(n2)[nH]c2ccccc23)cc1	none
O=c1/c(=C\c2cccc(Br)c2)sc2nc3ccccc3n12	none
CC1=C[C@@H](CNCCc2c[nH]c3ccccc23)[C@H](C(C)C)C[C@H]1Cc1nnc(-c2cncn2C)o1	none
COc1cc(/C=C2\C=C(c3ccc(Cl)cc3)OC2=O)cc(I)c1OC	none
O=C1Nc2ccccc2N(O)N1c1ccccc1I	none
COc1ccccc1C(=O)Nc1ccc(-c2nc3cc(C)ccc3o2)cc1	none
CCCCNC(=O)Cc1cn(C)c2ccccc12	none
N#CSC(C#N)Cc1cccc(Cl)c1 (stereo unspecified)	ST2 IL33 inh 34.0%
Cn1c(CSc2nc3ccccc3o2)nc2ccccc21	none
Cc1c(Br)c([N+](=O)[O-])nn1CCCC(=O)Nc1ccc(F)cc1F	none
CCOc1ccc(NC(=O)c2cc3cc(Br)ccc3oc2=O)cc1	none
Cc1ncnc(N2CCC(N3CCCC(C(=O)N4CCCC4)C3)CC2)c1C (stereo unspecified)	none
O=C(NCc1ccco1)c1c(NC(=O)C2COc3ccccc3O2)sc2c1CCCC2 (stereo unspecified)	none
CCOc1ccc2c(c1)sc(=NC(=O)c1ccc(OC)c(OC)c1)n2C	none
CCn1c(C)csc1=NC(=O)c1ccccc1O	none
O=[N+]([O-])c1cccc(CN2CCN(Cc3ccccn3)CC2)c1	none
CN(Cc1cnc(N)nc1)Cc1cccc2cnccc12	none
Cc1nc(CC(=O)N2CCc3nnc(CCc4ccccc4)n3CC2)c(C)s1	none
O=[N+]([O-])c1ccc(CN2C[C@H](O)C[C@H]2c2nc(-c3ccc(OC(F)(F)F)cc3)no2)cc1	none
c1ccc(-c2nc[nH]c2-c2cccc3nsnc23)cc1	none
Cc1ccc(-c2cc(N3CCN(S(=O)(=O)c4ccc(Br)cc4)CC3)ncn2)cc1	none
COc1ccc(-c2nc(S(=O)(=O)c3ccc(Cl)cc3)c(NCc3ccco3)o2)cc1	none
CC1=NN(c2ccccc2)C(=O)/C1=C\c1ccc(OCc2ccccc2)cc1	ST2 IL33 inh 32%
COC(=O)C1=C(N)OC2=C(C(=O)CC(c3ccccc3)C2)C1c1cccc(Br)c1 (stereo unspecified)	none
Cc1ccc(N2C(=O)CC(NCc3ccc(Cl)c(Cl)c3)C2=O)cc1 (stereo unspecified)	none
Cc1ccc(Cl)cc1NC(=O)c1ccc([N+](=O)[O-])c(C)c1	none
O=C(O)c1ccc(S(=O)(=O)c2ccc(O)cc2)cc1	none
Cc1csc(=Nc2ccccc2)n1CC(=O)c1ccc(Cl)cc1	ST2 IL33 inh 36.0%
CCC(C)NC(=O)CCS(=O)(=O)c1cccc2nsnc12 (stereo unspecified)	none
COc1ccc2c(=O)c(-c3ccc4c(c3)OCCCO4)coc2c1	none
CCOc1ccc(N2CC(C(=O)Nc3cccc(C)n3)CC2=O)cc1 (stereo unspecified)	none
COc1ccc(C2=C/C(=C3/c4ccccc4-c4ncccc43)C(=O)O2)c(OC)c1	ST2 IL33 inh 31%
COc1cccc(C(=O)Nc2ccc(C)c(OCc3cc(=O)n4cccc(C)c4n3)c2)c1	ST2 IL33 inh 31.0%
Cc1ccccc1Cn1c(=O)n(CCCC(=O)NCc2ccco2)c(=O)c2sccc21	ST2 IL33 inh 33%!
CCOc1ccc(-c2nc3s/c(=C\c4ccc(OC)cc4OC)c(=O)n3n2)cc1	none
Cc1cc(NC(=O)c2ccc(S(=O)(=O)N(C)C)cc2)nc2c1c(=O)oc1ccccc12	none
N#Cc1cc(C#N)c(SCc2ccc([N+](=O)[O-])cc2)nc1N	none
NC(=O)CSc1nc2c([nH]c3ccccc32)c(=O)n1-c1ccc(Cl)cc1	none
CCn1cnc2cc(NCc3ccc(N(C)C)cc3)ccc21	ST2 IL33 inh 52.0%!
CN(C)c1oc(COc2ccc(Cl)cc2Cl)nc1S(=O)(=O)c1ccccc1	ST2 IL33 inh 36%
Fc1ccc(-c2nnn(CCCc3n[nH]c(Cc4ccccc4)n3)n2)cc1	none
NC(=O)c1cc2cc(Br)ccc2oc1=Nc1ccccc1	ST2 IL33 inh 33%
COc1cccc(C2CCN2C(=O)CC(=O)Nc2ccc(C)cc2)c1 (stereo unspecified)	ST2 IL33 inh 31%
CC(=O)Nc1ccc(S(=O)(=O)N2CCN(S(=O)(=O)c3ccc(F)cc3)CC2)cc1	none
COc1ccccc1/C=C1/C(=O)NN(c2ccc(C)c(Cl)c2)C1=O	none
O=C(c1ccc(F)cc1)c1c[nH]c2cc3c(cc2c1=O)OCCO3	none
COc1ccccc1N1CCN(C(=O)Nc2ccc([N+](=O)[O-])cc2)CC1	none
O=C(Nc1ccc(S(=O)(=O)Nc2cnc3ccccc3n2)cc1)c1ccccc1F	none
Cc1ccc(S(=O)(=O)N=C(N)c2ccc(Cl)cc2)cc1	none
O=C(O)CSc1nnnn1-c1ccccc1	none
c1ccc(OCCCn2ccnc2)cc1	none
O=C(O)c1cccc(NC(=O)c2cccc(S(=O)(=O)Nc3ccc(Cl)cc3)c2)c1	none
CCC(=O)N1CCc2cc(Br)cc(S(=O)(=O)N(CC)c3ccccc3)c21	none
COC(=O)c1sc2ccccc2c1NC(=O)c1ccccc1F	none
Cc1ccc2nc(-c3cc(N=Cc4ccc([N+](=O)[O-])cc4)ccc3O)[nH]c2c1	ST2 IL33 inh 38%
O=[N+]([O-])c1cccc(-c2noc(-c3ccc(I)cc3)n2)c1	none
CCOc1c(Nc2ccc(F)cc2)c(=O)c1=O	none
COc1ccc2oc(=N)c(C(=O)Nc3ccc(Cl)cc3Cl)cc2c1	none
Cc1ccc(C(=O)N2CCCC2)cc1[N+](=O)[O-]	none
CC(C)(C)C1CCc2onc(C(=O)NCc3ccc(Cl)cc3)c2C1 (stereo unspecified)	none
C=CCC1c2cccc(C(=O)O)c2C(=O)N1c1cccc(OC)c1 (stereo unspecified)	none
CSc1nc2n(n1)C(c1ccccc1)C=C(C)N2 (stereo unspecified)	none
COc1ccc(-c2ccc3c(c2)C(=O)N2CC[C@H](NC(=O)CCC(=O)O)[C@H]2C(=O)N3)cc1	ST2 IL33 inh 46%
Cn1c(C(=O)NCc2ccc(F)cc2)cc2c(=O)n3ccccc3nc21	none
COc1ccc(NC(=O)c2cccc(Oc3ccc(C(F)(F)F)cc3[N+](=O)[O-])c2)cc1	none
Cc1cccc(N2CC(NC(=O)c3cnc(C4CC4)[nH]c3=O)CC2=O)c1 (stereo unspecified)	none
O=C(Nc1ccc(F)c(Cl)c1)c1cnc2n(c1=O)CCS2	none
Cc1c(C#N)c2ccccc2n1CC(=O)NCC1CCCO1 (stereo unspecified)	none
COc1ccc([N+](=O)[O-])cc1NC(=O)C(Cl)(Cl)Cl	none
